# From paper PMC4336329 (PLoS ONE, 2015)
# Screen size: about 310,000 compounds; about 14,000 (4.5%) showed an effect of 50% or more. The effect is printed as a negative number. This excerpt belongs to a sample that is enriched for strong results.
# Biological target: human ether-à-go-go-related gene (hERG) potassium channel (human, UniProt Q12809)
# Assay: primary screen, population patch clamp on CHO cells stably expressing hERG; higher = less effect of the substance
# 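Note: peak tail current of the secondary pulse compared with the same well before compound.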
# Chain of human ether-à-go-go-related gene (hERG) potassium channel (Q12809 whole entry, looked up): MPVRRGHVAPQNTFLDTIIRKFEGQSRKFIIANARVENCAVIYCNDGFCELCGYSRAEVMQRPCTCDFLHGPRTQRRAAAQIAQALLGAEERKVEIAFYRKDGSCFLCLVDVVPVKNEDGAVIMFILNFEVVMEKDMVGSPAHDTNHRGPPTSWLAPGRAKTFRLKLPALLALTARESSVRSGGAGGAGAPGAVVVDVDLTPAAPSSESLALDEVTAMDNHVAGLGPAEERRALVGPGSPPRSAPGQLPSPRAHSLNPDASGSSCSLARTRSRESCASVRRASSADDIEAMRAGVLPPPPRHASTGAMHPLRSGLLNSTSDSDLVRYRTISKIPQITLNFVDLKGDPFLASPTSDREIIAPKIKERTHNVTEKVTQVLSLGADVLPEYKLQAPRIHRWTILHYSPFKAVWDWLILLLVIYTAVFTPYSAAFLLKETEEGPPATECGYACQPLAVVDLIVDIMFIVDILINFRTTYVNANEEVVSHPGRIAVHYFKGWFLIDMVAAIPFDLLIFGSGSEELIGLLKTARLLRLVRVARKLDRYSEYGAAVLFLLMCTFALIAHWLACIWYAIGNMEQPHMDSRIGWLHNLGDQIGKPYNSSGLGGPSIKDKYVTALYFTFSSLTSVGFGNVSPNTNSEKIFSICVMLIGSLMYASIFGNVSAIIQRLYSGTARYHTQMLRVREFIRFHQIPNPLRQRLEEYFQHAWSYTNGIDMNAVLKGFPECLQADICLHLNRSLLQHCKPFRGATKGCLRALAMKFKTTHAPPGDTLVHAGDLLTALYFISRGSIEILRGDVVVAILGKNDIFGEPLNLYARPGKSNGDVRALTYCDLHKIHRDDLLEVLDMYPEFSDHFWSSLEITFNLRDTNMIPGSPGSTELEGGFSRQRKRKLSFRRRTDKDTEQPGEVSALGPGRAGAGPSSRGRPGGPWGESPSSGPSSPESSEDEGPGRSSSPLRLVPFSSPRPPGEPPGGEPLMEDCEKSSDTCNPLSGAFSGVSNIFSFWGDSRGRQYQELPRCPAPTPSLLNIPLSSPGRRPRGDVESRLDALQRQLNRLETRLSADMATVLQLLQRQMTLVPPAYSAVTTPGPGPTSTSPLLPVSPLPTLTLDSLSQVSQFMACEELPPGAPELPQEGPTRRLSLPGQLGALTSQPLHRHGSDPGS
row,SMILES,"hERG current change (%, negative = inhibition) at 10uM [%]"
1,COc1ccc(C(=O)N=C2SC3CS(=O)(=O)CC3N2c2ccccc2)cc1OC (centres unmarked),11
2,CCOC(=O)OC(C)OC1=C(C(=O)Nc2ccccn2)N(C)S(=O)(=O)c2ccccc21 (centres unmarked),16.1
3,Fc1ccc(-c2c[nH]c(=S)n2Cc2ccccc2)cc1,-38
4,COc1ccc(Cc2nc3ccc(C(=O)NCCCSC)cc3o2)cc1OC,0.503
5,Cc1ccc2[nH]c(O)c(N=NC(N)=S)c2c1,19.3
6,CCOC(=O)C1=C(c2ccccc2)Nc2ncnn2C1c1ccc(OC)c(OC)c1OC (centres unmarked),-5.55
7,CCc1nnc(NC(=O)CCC(=O)N2CCN(CCOc3ccc(C)cc3)CC2)s1,-20.2
8,CN(C)CCN(C(=O)c1ccc(S(=O)(=O)N(C)c2ccccc2)cc1)c1nc2ccc(Cl)cc2s1.Cl,-13
9,CC(C)(CO)NCc1ccccc1OCC(=O)Nc1ccccc1,-14
10,Cc1cccn2c(=O)c3cc(C(=O)NCc4ccco4)c(=N)n(C(C)C)c3nc12,-77.6
11,CN(C(=O)c1cccnc1)c1nnc(-c2cccnc2)s1,14.4
12,COc1cc(Nc2c3c(nc4ccccc24)CCCC3)cc(OC)c1OC,-65.9
13,COc1ccc2[nH]c3c(=O)n(Cc4ccncc4)cnc3c2c1,-11
14,COc1cc(S(=O)(=O)NCCCn2ccnc2)ccc1Cl,7.94
15,O=C(COC(=O)C1CCN(S(=O)(=O)c2ccccc2C(F)(F)F)CC1)NCc1ccc(F)cc1,-8.33
16,COc1ccc(/C=C(\C#N)C(=O)NCc2ccccc2)cc1,19.4
17,Cl.Fc1ccc(Cn2nnnc2CN2CCc3ccccc3C2)cc1,-10.6
18,CCN(CC)c1ccc(CN2CC=C(c3ccc(F)cc3)CC2)cc1,-78.4
19,O=C(Nc1ccccc1C(=O)NCC1CCCO1)c1ccc(Cl)cc1 (centres unmarked),-34.8
20,O=C(Nc1cccnc1)c1cc(-c2ccc(Br)cc2)nc2ccccc12,-2.53
21,CCCCN(C)Cc1c(C)[nH]c2c(ccc3ccccc32)c1=O,-73.6
22,COc1cccc2cc(C(=O)Nc3cc(C)cc(C)c3)/c(=N/NS(=O)(=O)c3ccccc3)oc12,19.5
23,CCOc1ccccc1C(c1c(O)nc(SC)[nH]c1=O)c1c(O)nc(SC)[nH]c1=O,5.67

row,SMILES,"hERG current change (%, negative = inhibition) at 10uM [%]"
1,COc1cccc(CN(C)CC2CCCN(CCc3ccc(Cl)cc3)C2)c1OC (centres unmarked),-74.5
2,CCOC(=O)C1(Cc2ccccc2)CCCN(C(=O)c2cnn(CC)c2)C1 (centres unmarked),10.1
3,CCOc1ccc(NC(=O)c2ccc3c(=O)n4c(nc3c2)CCCCC4)cc1,19.5
4,CC1CCN(CC(O)COC2CC(C)CCC2C(C)C)CC1.Cl (centres unmarked),-70.4
5,O=C(O)C(=O)O.O=S(=O)(c1ccc(Cl)cc1)N1CCN(Cc2ccncc2)CC1,-51.5
6,CC1N=C2c3ccccc3N=C(SCc3cc(=O)n4cc(Cl)ccc4n3)N2C1=O (centres unmarked),-63.6
7,CC(=O)N(CCc1cccc(C)c1)Cc1cc2cc(C)ccc2[nH]c1=O,-5.71
8,O=C(CCn1nc(-c2ccc(Cl)cc2)ccc1=O)N1CCOCC1,-36.9
9,O=C(Nc1c2c(nc3ccccc13)CCCC2)c1ccccc1Br,4.09
10,COc1ccccc1NC(=O)CN1CCN(CC(=O)Nc2ccc(S(N)(=O)=O)cc2)CC1,-27.8
11,O=C(CNS(=O)(=O)c1ccc(Cl)cc1)NNC(=O)c1cccnc1,20.7
12,O=C(Nc1cccc(C(F)(F)F)c1)Oc1ccc(Cl)c2cccnc12,9.96
13,C=C1[C@@H](OC(C)=O)[C@]23C[C@@H]1[C@@H](OC(C)=O)CC2[C@]12C4C[C@H]3[C@H]1N(CC)C[C@]4(C)CC[C@@H]2O (some centres unmarked),-40.6
14,O=C(COc1cccc2c1CCN(Cc1ccc(Br)cc1)C2=O)NCc1ccco1,-70.6
15,Cc1cccc(CN2CCCC(C(=O)N3CCCCC3)C2)c1.O=C(O)C(=O)O (centres unmarked),15.5
16,CCCCCC(=O)Nc1ccc(N2CCN(C(=O)CCC)CC2)cc1,-32.8
17,COC(=O)c1ccc(CN2CCC(CO)(Cc3ccc(OC)cc3)CC2)cc1,-66.1
18,O=C(CCCn1c(=O)[nH]c2cc(Cl)ccc2c1=O)NCCCN1CCCC1,14.6
19,C=CCOC(=O)C1=C[C@@H](c2coc3ccccc3c2=O)C[C@@H](OCc2ccc(CO)cc2)O1,-40.9
20,COC(=O)c1ccc(-c2noc(CN(Cc3ccncc3)CC3CCCO3)n2)cc1 (centres unmarked),-28.5
21,CC(=O)Nc1ccn(-c2ccccc2)n1,8.89
22,Cc1nnc(NC(=O)CC(CN(C)S(=O)(=O)c2ccccc2)c2ccccc2)s1 (centres unmarked),-18.7
23,Nc1ccc(-c2cnc3ccccc3n2)cc1,0.217

row,SMILES,"hERG current change (%, negative = inhibition) at 10uM [%]"
1,O=C(NCCc1ccccc1)C(NS(=O)(=O)c1cccc2nsnc12)c1ccccc1 (centres unmarked),-25.4
2,CCN1CCN(C(=O)CCc2nnc(CCCCc3ccccc3)o2)[C@@H](C)C1=O,16.5
3,C=C(C)CNC(=S)NN=C1c2ccccc2-c2ccccc21,6.79
4,CN(C)CCCN(C(=O)c1ccc(S(=O)(=O)N2CCOCC2)cc1)c1nc2ccc(F)cc2s1.Cl,-58.7
5,O=C(COC(=O)c1ccc([N+](=O)[O-])cc1)Nc1cccnc1Cl,-1.85
6,COc1ccc(-c2cc(N)n(CCC#N)n2)c(OC)c1,4.12
7,CCN(CC)CCn1c(NC(=O)c2ccccc2O)nc2ccccc21,-68
8,Cc1ccc(S(=O)(=O)NCC(c2cccnc2)N2CCc3ccccc32)cc1 (centres unmarked),-2.1
9,CCOC(=O)c1ccc2c(c1)n(CCO)c(C)[n+]2CC.[I-],10.6
10,O=C(COc1ccc(Cl)cc1Cl)NCc1ccco1,0.837
11,Cc1cc(C)c2c(-n3cccc3)c(C(=O)NNS(=O)(=O)c3ccc(Cl)cc3)sc2n1,0.175
12,CCN1CCN(c2cc(C)c3cc(NC(=S)N4CCCCC4)ccc3n2)CC1,-50.1
13,O=C(CN(Cc1ccc(Br)cc1)S(=O)(=O)c1ccccc1)NCc1ccncc1,-68.8
14,O=C(Nc1ccc(Cl)cc1)C(Cl)C(=O)c1ccccc1 (centres unmarked),-3.81
15,COc1ccccc1CNC(=O)C1CCCN(S(C)(=O)=O)C1 (centres unmarked),9.4
16,CCOC(=O)Nc1sc2c(c1C(N)=O)CCC(C)C2 (centres unmarked),16.4
17,O=C(CCCCCN1C(=O)c2cccc3cccc(c23)C1=O)NCCCO,-1.71
18,CC(=O)c1ccc(-c2nc3ccccc3n2C)o1,12.7
19,COc1ccc(-n2c(=O)[nH]cc(C(=O)N3CCc4ccccc43)c2=O)cc1,16.2
20,O=C(C1CCCCC1)N(Cc1ccccc1)c1ccccn1,1.25
21,N=c1c(S(=O)(=O)c2ccccc2)cc2c(=O)n3ccccc3nc2n1C1CCCC1,1.62
22,COC(=O)COc1ccc2occ(C(C)=O)c2c1,-3.74
23,CSc1ccccc1NC(=O)Cc1ccccc1,13.8

row,SMILES,"hERG current change (%, negative = inhibition) at 10uM [%]"
1,CC(C)(Cc1cc(CC(C)(C)C(=O)O)cc(C(C)(C)C)c1)C(=O)O,10.4
2,CN(C)CC#CCOC(c1ccccc1)c1ccccc1.Cl,-16.1
3,CCOc1cc(C(c2c(C)[nH][nH]c2=O)c2c(C)[nH][nH]c2=O)ccc1OC(=O)c1cccc([N+](=O)[O-])c1,-4.87
4,CN(C)CCCNC(=O)c1ccc(-c2ccccc2)cc1,-36.7
5,CC1CCc2c(sc3ncnc(N4CCOCC4)c23)C1 (centres unmarked),-16.6
6,O=C(OCC(=O)N1CCN(c2ccccc2)CC1)c1ccc(Cl)cc1[N+](=O)[O-],-63.6
7,COc1ccc(-c2[nH]ncc2CN2CCC(C(=O)N3CCOCC3)CC2)c(F)c1,5.23
8,CCN(CC(=O)NCc1ccc(Cl)cc1)C(=O)/C=C/c1cc(OC)c(OC)c(OC)c1,3.83
9,CC(=O)c1ccc(N2Cc3ccccc3C2)cc1,-2.58
10,NC(=O)C1(N2CCCCC2)CCN(C(=O)CSc2nc3ccccc3o2)CC1,-4.85
11,S=C(c1ccccc1)N(c1ccccc1)c1ccccc1,7.21
12,CCCCN1C(=O)C(=O)N(CC(=O)Nc2sc(CC)cc2C(=O)OCC)C1=O,-10
13,O=C(Nc1cccc(C(F)(F)F)c1)NC1CCCCC1,-3.18
14,Cc1ccc(C)n1NC(=O)c1cccs1,9.98
15,COCCNC(=S)N/N=C1\CC(C)CC(C)(C)C1 (centres unmarked),6.32
16,O=C(NCC1CCCO1)c1cnn2c1NC(c1ccccc1)CC2C(F)(F)F (centres unmarked),1.68
17,CCCCn1nnc(NC(=O)c2ccc(-c3cccc(Cl)c3)o2)n1,-40.8
18,CC1CCCC(NC(=S)NC(=O)c2cncc(Br)c2)C1C (centres unmarked),21.7
19,Cc1nnc(N2CCC(C(=O)N3CCCCCC3)CC2)c2nn(-c3ccc(Cl)cc3)c(C)c12,-65.2
20,COc1ccc(Nc2nc(N)nc(CN3CCN(c4ccc(F)cc4)CC3)n2)cc1,-69.5
21,CCOC(=O)c1cnc2ccccc2c1NCCc1ccc(OC)c(OC)c1,-78.2
22,CS(=O)(=O)N1CCN(c2ccccc2NC(=O)c2cc3ccccc3o2)CC1,7.78
23,Cc1cc2nc(-c3ccc4c(c3)CCC4)ccn2n1,-2.72
